PubChem BioAssay AID2501 (Southern Research Specialized Biocontainment Screening …, 2010)
Among all 2,200 compounds or so, about 1,200 (55%) were called active. The set was probably picked from earlier hits. The list shows a part of the results. Unmarked numbers belong to inactive results. No cut-off is given here; in the data, nearly all actives have IC50 up to about 92 µM.

experiment: counter assay for TAg ATPase ADP read-out – biochemical, ADP-Hunter, fluorescence, counter-screen (AID 2501); settings: series mostly up to 100 µM; inhibition: at the top concentration;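 note: purified T antigen ATPase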;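 for inhibition: 0% = enzyme with vehicle and 100% = reference inhibitor wells; higher means more inhibition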

Row | Compound | IC50 | inhibition
1 | O=C(CC1SC(=O)NC1=O)Oc1ccc(/C=N/NC(=O)c2ccccc2O)cc1 (stereo unspecified) | 50.6 µM (active) | –
2 | Cc1ccc(-n2c(-c3cc(-c4ccco4)[nH]n3)n[nH]c2=S)c(Br)c1 | – | 27.1%
3 | COc1cc(/C=N/NC(=O)c2ccc(Cn3cc([N+](=O)[O-])cn3)o2)cc(Br)c1O | 8.55 µM (active) | –
4 | CCOC(=O)c1c(N)ssc1=S | – | 20.8% [at 12.5 µM]
5 | O=C(CCN1CCN(c2ccccc2)CC1)N/N=C/c1ccc(O)c(O)c1O | – | -207%
6 | COc1cc(/C=C2\N=C3CCCCCN3C2=O)ccc1O | 3.83 µM (active) | –
7 | Cc1cc(-c2nc3c4c5c(sc4[nH]c(=O)n3n2)CCC5)c(C)o1 | – | 29.2%
8 | O=C1OCC(CO)(CO)N=C1NNc1ccccc1Cl | 9.24 µM (active) | –
9 | Cc1cccc(C)c1NC(=S)Nc1ccccc1C(=O)NCc1ccco1 | – | 8.4%
10 | O=C(Nc1ccc(O)cc1)/C(=C/c1ccco1)NC(=O)c1ccccc1 | 3.43 µM (active) | –
11 | OCCNc1nc(Nc2ccc(O)cc2)nc2ccccc12 | 2.57 µM (active) | –
12 | COc1ccc(NC2CCCN(C(=O)CSc3ccccc3)C2)cc1 (stereo unspecified) | 4.76 µM (active) | –
13 | CC(=O)N1CC[n+]2c(-c3ccc([N+](=O)[O-])cc3)csc21 | – | 17.1%
14 | CCCCSc1cc(C)nc(N)n1 | – | 19.6%
15 | COc1cc(/C=C(\C#N)C(=O)N2CCc3ccccc32)ccc1O | 2.3 µM (active) | –
16 | O=[N+]([O-])c1cccc(NC(=S)NCc2ccncc2)c1 | – | -17.7%
17 | COc1cc(C=O)c(Cl)cc1OCC(N)=O | – | -17.1%
18 | COc1cc(/C=C2/C(=N)N3C(=NC2=O)SN=C3S(=O)(=O)C(C)C)ccc1OS(=O)(=O)c1ccccc1 | – | -14.3%
19 | CC(=O)Oc1ccc(C(=O)Nc2ccccc2C(=O)N2CCCCC2)cc1 | – | 21.5%
20 | Oc1ccc(N=Cc2cc(Br)c(N3CCOCC3)o2)cc1 | 8.18 µM (active) | –
21 | N#C/C(=C\c1ccc(N2CCOCC2)o1)C(=O)Nc1ccc(O)cc1 | 1.66 µM (active) | –
22 | Oc1ccc2ccccc2c1N=Nc1ccccc1F | 7.8 µM (active) | –
23 | COc1cc(/C=C(\C#N)C(=O)c2ccc(O)c(O)c2)cc(I)c1O | 12.3 µM (active) | –
24 | Cc1ccc(S(=O)(=O)Nc2nc(C)cc(N/N=C/c3ccc(O)cc3)n2)cc1 | 8.77 µM (active) | –
25 | C=CCNC(=S)Nc1ccc(N(C)C)cc1 | 1.99 µM (active) | –
26 | OCc1ccccc1SSc1ccccc1CO | – | 11.8%

Row | Compound | IC50 | inhibition
27 | O=C(CCN1C(=O)c2ccccc2S1(=O)=O)NCc1ccco1 | – | -8.68%
28 | COC(=O)Nc1ccc(S(=O)(=O)N2CCCC(C(=O)N3CCOCC3)C2)cc1 (stereo unspecified) | – | -6.27%
29 | O=C([C@H](Cc1ccccc1)NS(=O)(=O)c1ccc(Cl)cc1)N1CC[C@@]2(O)CCCC[C@H]2C1 | 18.9 µM (active) | –
30 | Oc1cc(O)cc(/C=C/c2ccc(O)c(O)c2)c1 | – | 21.8% [at 50 µM]
31 | COc1ccc(N=Cc2c(O)cc(C)oc2=O)cc1 | 6.29 µM (active) | –
32 | Cc1ccc(-c2cc(C(=O)NCc3ccco3)c3ccccc3n2)o1 | – | -48.7%
33 | COc1ccc(N=Cc2c[nH][nH]c2=O)cc1 | 9.97 µM (active) | –
34 | Cc1ccc(C)c(S(=O)(=O)N2CCCCC2CCNC(=O)C(=O)NCc2ccco2)c1 (stereo unspecified) | – | -0.3%
35 | N=c1c[n+](N2CCOCC2)[n-]o1 | – | 4.79%
36 | Oc1ccc(-c2csc(Nc3ccccn3)n2)cc1O | 11.2 µM (active) | –
37 | Cc1cc(NC(=O)CN2CCN(c3ccc(O)cc3)CC2)no1 | 4.08 µM (active) | –
38 | O=C(COc1ccc([N+](=O)[O-])cc1)NNC(=O)Nc1ccc([N+](=O)[O-])cc1 | – | -28.5%
39 | CS(=O)(=O)N1CCc2cc(C(=O)Nc3ccc(O)cc3)ccc21 | 7.2 µM (active) | –
40 | Cc1nnc(C)c2c(C)n(-c3ccc4ncccc4c3)c(C)c12 | – | -11.1%
41 | COc1ccccc1CNC(=O)c1ccc(CS(=O)Cc2cccc(Cl)c2)o1 (stereo unspecified) | 12.8 µM (active) | –
42 | COc1cc(OC)c(C2CC(=O)N3CN(C)CSC3=C2C#N)cc1OC (stereo unspecified) | 83.4 µM (active) | –
43 | COc1cc(/C=c2\sc3n(c2=O)CCCN=3)ccc1O | 4.98 µM (active) | –
44 | COC(=O)/C=C/C(=O)Nc1ccc(O)c(Cl)c1 | 6.19 µM (active) | –
45 | N#Cc1c(SCC(=O)Nc2nncs2)sc2c(O)cc(=O)[nH]c12 | – | 17.1%
46 | Cc1onc(-c2c(F)cccc2Cl)c1C(=O)OCC(=O)NC(c1ccccc1)c1ccccc1 | – | 5.42%
47 | COc1ccc(NC2CCCN(C(=O)c3ccc(C(C)=O)cc3)C2)cc1 (stereo unspecified) | 2.06 µM (active) | –
48 | Cc1ccc2nsnc2c1NS(=O)(=O)c1c(C)ccc2nsnc12 | – | -23.3%
49 | COc1ccc(N2CCN(C(=O)NC3CC(=O)N(c4ccc(OC)cc4)C3)CC2)cc1 (stereo unspecified) | 26.8 µM (active) | –
50 | Oc1ccc(-c2nc3ccccn3c2NCc2ccco2)cc1 | 3.24 µM (active) | –
51 | C#CCOCCOCCOCCNc1nc(N2CCN(C(=O)CCCCCCCCCCNC(=O)[C@H]([C@@H](C)CC)n3cc(CCCCN=C(N)N)nn3)CC2)nc(N2CCN(C(=O)CCCCCCCCCCNC(=O)[C@H](CCCCN)n3cc(C[C@@H](C)CC)nn3)CC2)n1 | – | -2.74%
52 | CSc1ncc(CN2CCCC(C(=O)Nc3ccc(-c4ccco4)cc3)C2)cn1 (stereo unspecified) | – | 23.6%

Row | Compound | IC50 | inhibition
53 | O=C(O)c1ccc(-n2c(-c3cc(-c4ccco4)[nH]n3)n[nH]c2=S)cc1 | – | 27.3%
54 | COCCNC(=S)N/N=C(\C)c1ccc(O)cc1 | 3.77 µM (active) | –
55 | COc1cc(/C=N/NC(=O)c2ccccc2)ccc1O | 5.63 µM (active) | –
56 | COc1ccc(N2CSC3=C(C#N)C(c4cc(OC)ccc4OC)CC(=O)N3C2)c(OC)c1 (stereo unspecified) | 9.09 µM (active) | –
57 | Cc1ccc2cn[nH]c2c1N | 6.68 µM (active) | –
58 | CCN(CC)c1ccc(-c2nc3cnccn3c2NC2CCCC2)cc1 | 12.1 µM (active) | –
59 | COc1ccc(C)cc1NC(=O)COC(=O)c1ccc([N+](=O)[O-])o1 | – | 1.11%
60 | CC(=O)Nc1ccc(S(=O)(=O)Nc2nc3ccccc3nc2Nc2ccc(O)cc2)cc1 | 7.76 µM (active) | –
61 | COc1cccc(NS(=O)(=O)c2ccc3c(c2)C2C=CCC2C(c2ccc(C(=O)O)cc2)N3)c1 (stereo unspecified) | – | 25.9%
62 | CCOC(=O)C1(CCc2ccccc2)CCN(C(=O)CCc2cnn(C)c2)CC1 | – | -29.5%
63 | CCc1cccc2c(C(=O)CN3C(=O)NC(C)(c4cccc5ccccc45)C3=O)c[nH]c12 (stereo unspecified) | – | -8%
64 | O=C(Nc1cccc(N2C(=O)C=CC2=O)c1)c1cccs1 | – | -19%
65 | O=C(Nc1ccc(O)cc1)/C(=C\c1cccs1)NC(=O)c1ccccc1 | 8.43 µM (active) | –
66 | COc1cc(/C=C2\SC(=S)N(C(C(=O)O)c3ccccc3)C2=O)ccc1O (stereo unspecified) | 7.98 µM (active) | –
67 | O=C1CC(=O)N(Cc2ccco2)C(=S)N1 | – | 20.9%
68 | COc1ccc(C2=CC3=C(Br)C(=O)C(C)(OC(=O)c4ccco4)C(=O)C3=CO2)cc1 (stereo unspecified) | – | 9.67%
69 | COc1ccccc1N/C=C/C(=C(C#N)C#N)N(C)C | – | -8.12%
70 | O=C(NCc1ccco1)Nc1cccs1 | – | 13.2%
71 | O=C(CSC1=NS(=O)(=O)c2ccccc21)Nc1ccccc1 | – | 15.9%
72 | CCN(CC(=O)NC(C)C)C(=O)Cc1ccc(C)c(C)c1 | – | 8.8%
73 | COc1ccc(C2C3=C(N=C4SCC(=O)N42)c2ccccc2CC3)cc1 (stereo unspecified) | – | 1.79%
74 | COc1cccc(-n2c(SCc3cc(=O)oc4cc(O)c(O)cc34)nc3ccccc3c2=O)c1 | 49.8 µM (active) | –
75 | O=C(N/N=C/c1ccc(O)c(O)c1)c1cc(-c2ccccc2)nc2ccccc12 | 36 µM (active) | –
76 | COc1cc(/C=N/NC(=O)CNC(=O)c2ccco2)ccc1O | 2.71 µM (active) | –
77 | CCOc1cc(/C=N/Nc2nc(C)cc(=O)[nH]2)ccc1O | 2.82 µM (active) | –
78 | O=c1cc(-c2ccccc2Cl)oc2cc(O)cc(O)c12 | – | -10.2%

Row | Compound | IC50 | inhibition
79 | COc1cnc(-c2ccccn2)nc1Oc1ccc(Cl)c2ccccc12 | – | -37.7%
80 | CC1(c2ccccc2)NC(=O)N(CC(=O)Nc2ccc(S(=O)(=O)Nc3ncccn3)cc2)C1=O (stereo unspecified) | – | -9.03%
81 | CC/C(=N\NC(=O)CCC(=O)NCc1ccccc1)c1ccc(O)cc1 | 9.43 µM (active) | –
82 | CCOC(=O)NC(=O)C(=CNc1cccc(C)c1)C(=O)NC(=O)OCC | – | 8.84%
83 | CC(=O)c1ccc2c(c1)C1C=CCC1C(C(=O)O)N2 (stereo unspecified) | – | -19.7%
84 | CCOc1ccc(CN2CCN(Cc3cccc4c3OCO4)CC2CCO)cc1 (stereo unspecified) | 2.23 µM (active) | –
85 | O=C(CN1C(=O)/C(=C/c2ccco2)SC1=S)NC1CCS(=O)(=O)C1 (stereo unspecified) | 35.1 µM (active) | –
86 | COc1ccc(CNS(=O)(=O)c2ccc3c(c2)N(C)CCO3)cc1 | – | -38.9%
87 | CC[C@H](C)[C@H](NC(=O)c1ccccc1)C(=O)Nc1ccc(S(=O)(=O)Nc2cc(C)nc(C)n2)cc1 | – | -9.31%
88 | NNC(=O)c1sc2nc(N3CCOCC3)c3c(c2c1N)CCCC3 | 36.6 µM (active) | –
89 | O=C(CCOc1ccccc1)N1CCN(c2ccc(O)cc2)CC1 | 3.56 µM (active) | –
90 | C(=Nc1ccc(N2CCOCC2)cc1)c1c[nH]c2ccccc12 | 7.55 µM (active) | –
91 | Cc1cc(C)c2c(c1)NC(C(=O)O)C1CC=CC21 (stereo unspecified) | – | 9.1%
92 | O=c1[nH]c2cc3c(cc2cc1CN(Cc1cccnc1)Cc1nnnn1Cc1ccco1)OCCO3 | – | -30.1%
93 | Cc1c(Cl)cccc1NC(=S)N(CCN(C)C)C(C)c1ccco1 (stereo unspecified) | – | 8.35%
94 | Cc1cc2ccccc2n1CCNC(=O)COc1ccc2ccccc2c1 | – | -19.9%
95 | FC(F)(F)C1CCCN(c2nsc3ccccc23)C1 (stereo unspecified) | – | 23.6%
96 | COC(=O)/C=C/c1ccc(OC(=O)OC)c(OC(=O)OC)c1 | 8.79 µM (active) | –
97 | NNc1nc(-c2ccccc2)nc(-c2ccccc2)c1Br | – | -1.06%
98 | O=C1NC(=S)S/C1=C\c1ccc(SCc2ccccc2)o1 | – | 28.9%
99 | CC1=NN(c2cccc(C(=O)O)c2)C(=O)/C1=C\C=C\c1ccco1 | – | 7.38%
100 | CC(C)S(=O)(=O)C1=NSC2=NC(=O)/C(=C\c3ccc(-c4ccccc4)o3)C(=N)N21 | – | 1.67%
101 | Cc1cc(OCC(=O)N(C)c2ccccc2)cc2c1C(=O)CC(C)(C)O2 | – | -23.8%
